Test results taken from PubChem BioAssay (NCATS).
Records with an inconclusive call do not appear. Entries that show only a call come without a potency. Values without a mark were called inactive. Active and inactive are the calls of the source. The call rests on the fitted dose curve; in most records, active means well fitted curve in the direction sought with a large enough effect; inconclusive means small, poorly fitted or top-dose-only effect, or another doubt; inactive means no such curve, though single readings can be large; an effect the other way counts as inactive or inconclusive.

What was measured:
[1] = target: Aldehyde dehydrogenase, mitochondrial (Homo sapiens) (UniProt P05091); assay: qHTS for Inhibitors of the Aldehyde Dehydrogenase Family (ALDH2) Primary screen (AID 2061308); further: nearly all actives have a fitted effect of over 55% in size
[2] = target: Retinaldehyde dehydrogenase 3 (Homo sapiens) (UniProt P47895); assay: qHTS for Inhibitors of the Aldehyde Dehydrogenase Family (ALDH1A3) Primary screen (AID 2061315)

| Compound | Potency [1] | Potency [2] | activity change, negative = inhibition [1] | activity change, negative = inhibition [2] |
| --- | --- | --- | --- | --- |
| COC1CC(O[C@H]2CC[C@@]3(C)C(CCC4C3CC[C@]3(C)[C@@H](C5=CC(=O)OC5)CC[C@]43O)C2)OC(C)C1O (stereo partly specified) | inactive | inactive |  |  |
| CO[C@H]1[C@H](O)[C@H](O[C@H]2CC[C@]3(C)C4CC[C@]5(C)[C@H](C6=CC(=O)OC6)CC[C@]5(O)C4CC[C@@H]3C2)O[C@@H](C)[C@@H]1O (stereo partly specified) | inactive | inactive |  |  |
| CCOc1ccc(CCNC(=O)c2ccccc2)cc1OCC | inactive | inactive |  |  |
| C[C@H](CCC(=O)O)C[C@H](C)C[C@H](C)C(=O)/C=C(\O)[C@H](C)C[C@H](C)C/C=C/[C@@H](C)[C@@H](O)[C@@H](C)[C@@H](O)C[C@@H]1CC[C@@](C)([C@H]2CC[C@@](C)([C@@H](C)O)O2)O1 | inactive | inactive |  |  |
| S=P(c1ccccc1)(c1ccccc1)c1cnc2ccccn12 | inactive | inactive |  |  |
| COC[C@]12CN(C)C3C4[C@H](OC)[C@H]1C3(C(OC)C[C@H]2O)[C@H]1C[C@@]2(O)[C@H](OC(=O)c3ccccc3)[C@@H]1[C@]4(O)[C@@H](O)[C@@H]2OC (stereo partly specified) | inactive | inactive |  |  |
| O=S(=O)(Nc1nccs1)c1ccc(NCc2cccc(F)c2O)cc1 | inactive | inactive |  |  |
| C[C@@H]1O[C@@H](O[C@H]2CC[C@@]3(C)C(CC[C@@H]4C3CC[C@]3(C)[C@@H](C5=CC(=O)OC5)CC[C@]43O)C2)[C@H](O[C@@H]2O[C@H](CO)[C@@H](O)[C@H](O)[C@H]2O)[C@H](O)[C@H]1O (stereo partly specified) | inactive | inactive |  |  |
| Cc1cccc2nc(NC3=NC(c4[nH]ncc4Cl)C4=C(CCCC4=O)N3)oc12 (stereo unspecified) | inactive | inactive |  |  |
| C[C@H]1CC[C@@H]2[C@@H](C)[C@H]3[C@H](C[C@H]4[C@@H]5CC=C6CC(O[C@@H]7O[C@H](CO)[C@@H](O)[C@H](O[C@@H]8O[C@H](CO)[C@@H](O)[C@H](O)[C@H]8O)[C@@H]7O[C@@H]7O[C@@H](C)[C@H](O)[C@@H](O)[C@H]7O)CC[C@]6(C)[C@H]5CC[C@]34C)N2C1 (stereo partly specified) | inactive | inactive |  |  |
| CCC(C)(C#N)O[C@@H]1O[C@H](CO)[C@@H](O)[C@H](O)[C@H]1O (stereo partly specified) | inactive | inactive |  |  |
| C=C[C@H]1CN2CC[C@H]1C[C@@H]2[C@@H](O)c1ccnc2ccccc12 | inactive | inactive |  |  |
| C[n+]1cc(P(=S)(c2ccccc2)c2ccccc2)n2ccccc21 | inactive | inactive |  |  |
| CCOc1ccc(CCNC(=O)c2cc3cccnc3n2Cc2cccc(C)c2)cc1OCC | inactive | inactive |  |  |
| C=C1[C@@H](C)C2[C@H](Cc3ccccc3)NC(=O)[C@@]23C(/C=C/C[C@H](C)C[C@@](C)(O)/C=C/[C@@H]3OC(C)=O)[C@@H]1O (stereo partly specified) | inactive | inactive |  |  |
| C[C@H]1O[C@@H](O[C@H]2C[C@@H](O)[C@]3(CO)C4C(CC[C@]3(O)C2)[C@@]2(O)CC[C@H](C3=CC(=O)OC3)[C@@]2(C)C[C@H]4O)[C@@H](O)[C@@H](O)[C@H]1O (stereo partly specified) | inactive | inactive |  |  |
| O=S(=O)(Nc1cccc2ccncc12)c1ccc(NCc2cccc(Cl)c2O)cc1 | inactive | inactive |  |  |
| C[C@]12CC[C@H]3[C@@H]([C@H](O)CC4=CC(=O)CC[C@@]43C)[C@@H]1CC[C@@H]2O | inactive | inactive |  |  |
| CC(=O)OC[C@H](N)C(=O)c1ccccc1 | inactive | inactive |  |  |
| Cc1cc(-c2nnc3n2CCCCC3)c(C)n1-c1ccc(Cl)cc1 | inactive | inactive |  |  |
| CC[C@H](C)[C@H](NC(=O)[C@H]1CCCCN1C)C(=O)N(COC(=O)CC(C)C)[C@H](C[C@@H](OC(C)=O)c1nc(C(=O)N[C@@H](Cc2ccc(O)cc2)C[C@H](C)C(=O)O)cs1)C(C)C |  |  | -2.41% [at 1.12 µM] | 6.02% [at 1.12 µM] |
| COC(=O)C12C(=O)C(C)(O)C(=O)C1(C)C(C)=CC1C34CCC(OC3=O)C(C)(C)C4CCC12C (stereo unspecified) | inactive | inactive |  |  |
| CCCc1ccc(NC(=O)c2ccc3c(c2)NC(=O)CS3)cc1 | inactive | inactive |  |  |
| CCOc1ccc(CCNC(=O)c2ccc(Oc3ccccc3)cc2)cc1OCC | inactive | inactive |  |  |
| Cn1cc(P(=S)(c2ccccc2)c2ccccc2)c2ccccc21 | inactive | inactive |  |  |
| CCc1nn2c(=O)c(C)c(N3CCNCC3)nc2s1 | inactive | inactive |  |  |
| Oc1cccc2cc(N3CCNCC3)cnc12 | inactive | inactive |  |  |
| O=C1Nc2ccc3ncsc3c2/C1=C/c1cnc[nH]1 | inactive | inactive |  |  |
